# HEK cytotox – Cytotoxic Profiling in HEK 293 Cell Line of Diverse Libraries Using Quantitative High-Throughput Screening; HEK 293 viability, ATP luminescence (CellTiter-Glo), 48-72 h; Potency, µM (series often up to 115 µM), without a hit: at the top dose activity change, negative = cytotoxicity, most hits filed as inhibitors; actives 6.6% (n = 94,000); AID 1345083, 2018; note: nearly all actives have a fitted effect of over 60% in size
#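 ATP-coupled CellTiter-Glo luminescence served as viability read-out, recorded 10 min after reagent addition at room temperature. HEK 293 cells, 250 cells/well, had been incubated with pintool-transferred compound for 48 or 72 hr at 37 degree Celsius.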
# 3T3 cytotox – Cytotoxic Profiling in NIH 3T3 Cell Line of Diverse Libraries Using Quantitative High-Throughput Screening. NIH 3T3 viability, CellTiter-Glo ATP luminescence, 48-72 h. Potency, µM (series often up to 96.7 µM), for the others: top-dose activity change, negative = cytotoxicity, hits mostly inhibitors. actives 4.3% (n = 94,000). AID 1345082, 2018; note: nearly all actives have a fitted effect of over 55% in size
#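 ATP-dependent luminescence (CellTiter-Glo) served as the viability signal for NIH 3T3 cells treated with compound for 48 or 72 hr at 37 °C.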
# hNpr1 antagonist – Natriuretic polypeptide receptor (hNpr1) antagonism - Primary qHTS; HEK293 hNpr1 GloSensor cGMP, ANP-stimulated luminescence; Potency, µM (series often up to 46.3 µM), for inactives: top-dose activity change, negative = inhibition, most hits filed as inhibitors; Atrial natriuretic peptide receptor 1 (Homo sapiens), P16066; AID 1347048, 2019; actives 1.6% (n = 76,000); calls by dose curve; note: nearly all actives have a fitted effect of over 60% in size
#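 HEK293 cells stably expressing human Npr1 and cGMP GloSensor pGS-40F, loaded 2 h with 2% GloSensor reagent, given compound 30 min at room temperature. Luminescence read before and 20 min after 0.1 nM hNppA.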
# Luciferase inh – Firefly luciferase inhibition profiling of diverse chemical library using quantitative high-throughput screening. Luciferin 4-monooxygenase (Photinus pyralis), P08659. purified P. pyralis luciferase, luminescence, biochemical. Potency, µM (series often up to 115 µM), hits mostly inhibitors. actives 2.5% (n = 76,000). AID 1347043, 2019; note: nearly all actives have a fitted effect of over 65% in size
# Target sequence (P08659 whole entry, looked up): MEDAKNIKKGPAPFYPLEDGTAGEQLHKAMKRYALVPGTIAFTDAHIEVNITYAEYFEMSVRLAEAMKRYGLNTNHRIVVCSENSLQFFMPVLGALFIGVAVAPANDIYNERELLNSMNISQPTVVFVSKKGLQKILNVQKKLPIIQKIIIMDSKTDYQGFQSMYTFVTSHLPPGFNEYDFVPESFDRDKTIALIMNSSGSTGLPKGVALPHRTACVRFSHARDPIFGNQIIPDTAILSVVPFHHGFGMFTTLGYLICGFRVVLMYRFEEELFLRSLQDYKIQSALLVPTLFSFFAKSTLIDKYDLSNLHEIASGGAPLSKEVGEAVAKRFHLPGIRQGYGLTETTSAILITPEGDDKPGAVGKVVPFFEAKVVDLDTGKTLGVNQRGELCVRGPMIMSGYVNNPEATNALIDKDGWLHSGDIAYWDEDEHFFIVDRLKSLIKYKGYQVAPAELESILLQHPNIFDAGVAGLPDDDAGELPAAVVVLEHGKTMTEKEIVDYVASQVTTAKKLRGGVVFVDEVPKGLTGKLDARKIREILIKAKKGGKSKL
#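 FLuc 10nM, D-luciferin 10uM, ATP 10uM, Mg acetate 10mM, Tris acetate pH 7.5, Tween/BSA; cpd qHTS; enzyme added last; CCD luminescence.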
# Active calls of the source: *; i = inactive; ? = inconclusive; . = no result given; [ ] = dose if it differs, or a comment. Compounds with a hit are over-represented: about 11% of the library has one in this group of screens. Unless noted, calls come from the whole dose curve; as a rule, active = well fitted curve in the direction sought with a large enough effect; inconclusive = small, poorly fitted or top-dose-only effect, or another doubt; inactive = no such curve, though single readings can be large; an effect the other way counts as inactive or inconclusive. % is set by controls: 0 for no effect and ±100 for the full control effect; potency is the fitted concentration of half-maximal effect.
SMILES,HEK cytotox,3T3 cytotox,hNpr1 antagonist,Luciferase inh
CN(C)C(=O)c1ccc(-c2ccc(N3CCCCCC3)nc2)cc1,32µM*,?,-23%,18µM*
COc1ccc(Cl)cc1NC(=O)CCC1CCCN(c2nc(C)cc(C)n2)C1 (stereo not drawn),?,?,4%,i
COc1ccccc1Nc1ccnc(N2CCC[C@H]2C(=O)N2CCCC2)n1,i,-6%,.,.
O=C(NC1CCCC1)NC1CCCN(c2cc(N3CCCC3)ncn2)C1 (stereo not drawn),-5%,-12%,4%,i
O=C(NCCc1ccncc1)c1ccc2c(c1)N(S(=O)(=O)c1ccccc1F)CC2,?,-22%,-24%,?
CC1=C[C@@H](CNS(C)(=O)=O)[C@H](C(C)C)C[C@H]1Cc1nc2ccc(F)cc2[nH]1,89µM*,?,?,i
COc1cccc(C(=O)N2CCc3nc(-c4ccccc4)nc(-c4ccc(Cl)cc4)c3C2)c1,40µM*,?,5%,i
COc1cccc(-c2cc(C3CCN(C(=O)Nc4ccccc4OC)CC3)[nH]n2)c1,32µM*,?,-15%,i
Cc1cn2nc(C(=O)NCc3ccccc3F)cc2c(N2CCCC2)n1,?,?,0%,i
O=C1NC(=NC2CCCC2)C2(CCCN(CC3CCCCC3)C2)N1c1cccnc1 (stereo not drawn),?,7.1µM*,.,.
CSc1ccc(-c2cccc(CN3CCC(NC(=O)c4ccc(F)cc4)CC3)c2)cc1,-8%,-15%,.,.
COc1ccc(C2Cn3nnc(C(=O)N4CCC(C(=O)Nc5cc(C)cc(C)c5)CC4)c3CO2)cc1 (stereo not drawn),35µM*,45µM*,0%,i
CCC(CC)C(=O)N[C@H]1CCN2C(=O)c3cc(-c4cc(Cl)ccc4OC)ccc3NC(=O)[C@@H]2C1,3%,-9%,1%,i
CC1(C(=O)NCC2CC2)COCc2cnc(Nc3ccccc3)nc21 (stereo not drawn),?,-13%[138 µM],-5%[70.6 µM],i
CC(C)NC(=O)c1cc(-c2ccccc2F)cc2c1OCCN2Cc1cccnc1,89µM*,79µM*,-26%[70.6 µM],i
CC(=O)N1Cc2ccccc2CC2(CCN(Cc3ccncc3)C2)C1 (stereo not drawn),-16%,-10%,.,.
Cc1nc(-c2ccccc2)n(CC(=O)Nc2ccc(Cl)cc2)c(=O)c1CCO,?,-29%,-18%,i
CNC(=O)c1cc(C)nc2onc(C3CCCN3C(=O)Cc3ccccn3)c12 (stereo not drawn),-13%,-19%,.,.
O=C(NCCC1CCN(C(=O)Nc2ccccc2)CC1)c1ccc(F)cc1,2%,-5%,-14%,?
Cc1ccsc1C(=O)Nc1ccc2c(N3CCCCC3)ncnc2c1,?,35µM*,-6%,?
Cc1cccnc1CNC[C@H]1O[C@@H]2C[C@@H](CC(=O)N3CCC(F)(F)C3)O[C@@H]2[C@@H]1O,1%[172 µM],-20%[174 µM],6%[70.6 µM],i
COc1ccccc1CC(=O)N1CCCN(CCc2ccccc2)c2ccccc21,40µM*,?,-11%,i
Cc1cc(S(=O)(=O)N2CCC(n3cnnc3-c3ccccc3)CC2)ccc1F,-23%,-23%,-28%,i
CC(=O)Nc1cccc(-c2ccc3ncn(-c4cccnc4)c(=O)c3n2)c1,-23%[172 µM],?,1%[70.6 µM],i
O=C(Nc1ccc(F)c(F)c1)N1CCc2c(c3ccccc3n2CC2CC2)C1,13µM*,?,-25%,i
SMILES,HEK cytotox,3T3 cytotox,hNpr1 antagonist,Luciferase inh
COc1ccccc1-c1[nH]nc2ncc(-c3ccc(C)cc3)nc12,?,-73%[138 µM],-16%[70.6 µM],i
CCc1cccc2c(C(CC(=O)NCc3ccco3)c3ccc(C)cc3)c[nH]c12 (stereo not drawn),35µM*,?,-12%,i
Cc1ccc(S(=O)(=O)NC[C@H]2OC[C@@H](NCc3nccn3C)[C@@H]2O)cc1,2%[172 µM],1%[174 µM],3%[70.6 µM],i
O=C(NCc1ccccn1)C1CCCCN1Cc1ccc(-c2ccsc2)cc1 (stereo not drawn),40µM*,40µM*,.,.
CC1=C[C@@H](CNC(=O)c2cccnc2)[C@H](C(C)C)C[C@H]1Cc1nc2ccc(F)cc2[nH]1,?,?,-4%[70.6 µM],i
O=C(NCCCn1ccnc1)c1ccc(C2CCCNC2)cc1 (stereo not drawn),0%,i,4%,i
CC(=O)N(C1CC1)C1CCOC2(CCN(C(=O)CCc3nc4ccccc4[nH]3)CC2)C1 (stereo not drawn),4%,-21%,-6%,i
CCCN1C(=O)CCc2cc(NC(=O)c3ccc(OC(F)(F)F)cc3)ccc21,?,40µM*,?,?
Cc1ccc(-c2cnc([C@@H]3COCCN3Cc3cn(C)c4ccccc34)[nH]2)cc1,56µM*,?,?,i
COc1ccc(-c2cc(C(=O)NCCc3ccccc3F)c3cnn(C)c3n2)cc1,32µM*,?,.,.
Fc1ccc(-c2cnc3n2C[C@H](CNCc2ccc4c(c2)OCO4)OC3)cc1,100µM*,89µM*,?,i
CCOC(=O)C1CCCN(C(=O)c2ccc3oc(-c4ccc(OC)nc4)nc3c2)C1 (stereo not drawn),?,-11%[138 µM],.,.
CCCCc1cc(C[C@H]2CNCC[C@H]2CC(=O)NC2CCCCC2)no1,?,?,2%[70.6 µM],i
CCc1noc(-c2cccn3c(CNC(=O)c4cc(C)cc(C)c4)nnc23)n1,-5%,2%,0%,i
Cn1ncc2c(C(=O)NC3CC3)cc(-c3ccccc3)nc21,-8%[172 µM],?,.,.
O=C(Nc1ccc(F)cc1)N1CC[C@H]2COC(=O)N2c2cc(F)ccc2C1,-8%[172 µM],?,4%[70.6 µM],56µM*
CCc1nc2c(c(-c3ccc(O)cc3)n1)CN(C(=O)c1ccccc1F)CC2,-23%,-32%,.,.
O=C1[C@@H]2C[C@@H](CN2Cc2ccc(F)cc2)Oc2ccccc2N1CC1CC1,?,?,-5%[70.6 µM],i
COc1ccc(C(=O)NC[C@@H]2C=C(C)[C@H](CC(=O)O)C[C@H]2C(C)C)cc1,-7%[172 µM],35µM*,2%[70.6 µM],i
Cc1onc(C(=O)N2CCC(CCOc3ccc(F)cc3)C2)c1Cn1cc(Cl)cn1 (stereo not drawn),?,45µM*,?,i
O=C(Cc1cccc(Cl)c1)N1CCN(c2nccc(Nc3ccccc3F)n2)CC1,28µM*,?,.,.
CN(C)c1cccc(Nc2cc3c(cn2)CN(Cc2ccccc2)CCN3)c1,28µM*,45µM*,?,22µM*
O=C(NCC1CCOCC1)Nc1ccccc1,-1%,-1%,0%,i
Cc1ccc(-n2c(C3CCN(C(=O)c4nn(C)c5ccccc45)CC3)n[nH]c2=O)cc1,-2%,8.9µM*,0%,i

# Compound activity (PubChem BioAssay)
